# For some assays here: Measured potencies and affinities stand elsewhere.
# Experiments:
# Design in all cases: scale not given: direction of the effect not stated beside the values
# [1] = biological target: Protein translocase subunit SecA (Escherichia coli (strain K12)) (UniProt P10408); experiment: Assay to Identify E. coli SecA ATPase Inhibitors; format: functional; conditions: 30 µM
# [2] = biological target: T1, Ubiquitin-activating enzyme e1, putative (Leishmania donovani (strain BPK282A1)) (UniProt E9BSI1); experiment: Leishmania donovani Ubiquitin Activating Enzyme (LdE1); format: functional; conditions: 30 µM
# T1 sequence (whole entry): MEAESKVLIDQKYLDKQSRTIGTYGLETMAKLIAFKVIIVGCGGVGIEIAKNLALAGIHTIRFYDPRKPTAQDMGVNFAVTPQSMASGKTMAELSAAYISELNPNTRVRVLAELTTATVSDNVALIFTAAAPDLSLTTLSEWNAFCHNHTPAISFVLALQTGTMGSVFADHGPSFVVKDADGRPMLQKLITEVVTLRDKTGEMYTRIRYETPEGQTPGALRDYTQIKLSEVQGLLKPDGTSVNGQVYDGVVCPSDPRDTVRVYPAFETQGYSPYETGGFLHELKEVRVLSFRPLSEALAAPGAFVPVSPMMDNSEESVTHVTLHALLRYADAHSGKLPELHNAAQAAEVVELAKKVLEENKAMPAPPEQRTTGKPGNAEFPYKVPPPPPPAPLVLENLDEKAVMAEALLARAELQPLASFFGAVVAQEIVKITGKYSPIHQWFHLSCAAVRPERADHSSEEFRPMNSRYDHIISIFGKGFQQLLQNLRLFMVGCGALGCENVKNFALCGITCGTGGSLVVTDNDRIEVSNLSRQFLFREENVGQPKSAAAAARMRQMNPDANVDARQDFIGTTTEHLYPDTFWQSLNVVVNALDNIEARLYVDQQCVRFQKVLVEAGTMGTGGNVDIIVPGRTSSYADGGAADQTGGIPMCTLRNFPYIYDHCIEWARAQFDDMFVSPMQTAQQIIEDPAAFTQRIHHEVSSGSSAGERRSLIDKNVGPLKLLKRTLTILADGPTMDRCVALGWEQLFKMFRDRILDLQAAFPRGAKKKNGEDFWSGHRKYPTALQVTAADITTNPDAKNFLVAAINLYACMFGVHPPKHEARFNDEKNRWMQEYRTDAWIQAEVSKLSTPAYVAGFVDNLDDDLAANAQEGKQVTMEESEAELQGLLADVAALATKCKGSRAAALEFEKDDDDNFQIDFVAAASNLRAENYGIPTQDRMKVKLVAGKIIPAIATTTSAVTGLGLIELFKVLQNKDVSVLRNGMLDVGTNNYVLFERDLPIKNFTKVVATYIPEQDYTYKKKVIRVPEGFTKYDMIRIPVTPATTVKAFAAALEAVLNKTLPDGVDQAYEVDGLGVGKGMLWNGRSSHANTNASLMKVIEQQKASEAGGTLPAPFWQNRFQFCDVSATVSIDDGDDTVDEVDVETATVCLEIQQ
# [3] = biological target: AMP-activated protein kinase, AMPK (Homo sapiens) (UniProt P54646+O43741+P54619+Q9UGJ0+Q9Y478+Q13131+Q9UGI9); experiment: AMP-dependent Kinase enzyme assay. An in vitro enzyme assay that detects ADP turnover that is directly proportional to AMPK activity. This uses naive AMPK that is activated during the assay with MK-8722; format: functional; conditions: 30 µM
# [4] = biological target: Sialic acid-binding Ig-like lectin 9 (Homo sapiens) (UniProt Q9Y336); experiment: Hs-Siglec9 ALPHAscreen SOP 20170721; conditions: 10 µM
# Sequence of Sialic acid-binding Ig-like lectin 9 (Homo sapiens) (Q9Y336 whole entry): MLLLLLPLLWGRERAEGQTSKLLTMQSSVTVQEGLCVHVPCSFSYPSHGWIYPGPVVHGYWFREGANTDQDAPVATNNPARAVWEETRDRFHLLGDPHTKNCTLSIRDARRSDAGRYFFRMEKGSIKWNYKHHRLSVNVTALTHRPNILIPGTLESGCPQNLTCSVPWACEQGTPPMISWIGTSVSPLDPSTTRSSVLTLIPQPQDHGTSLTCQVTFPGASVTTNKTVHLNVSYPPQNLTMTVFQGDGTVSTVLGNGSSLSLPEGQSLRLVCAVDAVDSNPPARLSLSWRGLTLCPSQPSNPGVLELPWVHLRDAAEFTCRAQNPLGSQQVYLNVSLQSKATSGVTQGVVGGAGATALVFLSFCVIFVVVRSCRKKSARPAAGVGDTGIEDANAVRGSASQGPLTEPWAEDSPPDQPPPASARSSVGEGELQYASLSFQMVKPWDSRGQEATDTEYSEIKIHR
# [5] = tested on: Trypanosoma cruzi; experiment: Trypanosoma cruzi phosphomannomutase and mannose-1-phosphate guanylyltransferase assay; format: functional; conditions: 10 µM
# [6] = biological target: T2, Arginase-2, mitochondrial (Homo sapiens) (UniProt P78540); experiment: in vitro enzyme assay to detect the production of urea directly proportional to the activity of Arginase II; format: functional; conditions: 33.3 µM; note: in the data most compounds retested in dose-response had high values
# T2 sequence (whole entry): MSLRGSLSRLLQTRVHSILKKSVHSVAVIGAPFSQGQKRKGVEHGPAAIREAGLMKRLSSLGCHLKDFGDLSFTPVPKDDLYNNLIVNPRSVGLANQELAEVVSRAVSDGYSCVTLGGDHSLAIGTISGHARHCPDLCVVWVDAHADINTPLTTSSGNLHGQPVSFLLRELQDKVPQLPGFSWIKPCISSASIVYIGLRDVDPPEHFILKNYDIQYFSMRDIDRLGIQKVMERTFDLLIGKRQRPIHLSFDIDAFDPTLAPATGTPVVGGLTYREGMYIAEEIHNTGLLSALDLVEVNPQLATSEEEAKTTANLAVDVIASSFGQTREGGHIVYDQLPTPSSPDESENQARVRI
# [7] = biological target: T3, Proteasome subunit beta (Trypanosoma cruzi) (UniProt O96673); experiment: Trypanosoma cruzi proteasome chymotrypsin-like activity (TcProtChymo) assay.; note: in the data most compounds retested in dose-response had high values; format: functional; conditions: 9.37 µM
# T3 sequence (whole entry): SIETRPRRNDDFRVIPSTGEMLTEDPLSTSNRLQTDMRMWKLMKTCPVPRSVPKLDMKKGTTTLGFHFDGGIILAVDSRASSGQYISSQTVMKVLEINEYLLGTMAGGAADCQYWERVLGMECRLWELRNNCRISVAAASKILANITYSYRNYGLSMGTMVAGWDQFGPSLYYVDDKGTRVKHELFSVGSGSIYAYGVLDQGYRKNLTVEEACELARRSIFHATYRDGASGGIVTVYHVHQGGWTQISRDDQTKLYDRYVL
# [8] = organism: Homo sapiens; experiment: To identify inhibition of the IFN signalling (Jak-Stat) pathway via expression of an eGFP reporter gene under the control of an IFN-stimulated response element (ISRE) containing MxA promoter.; format: functional; conditions: 30 µM
# [9] = biological target: T4, Tyrosyl-tRNA synthetase, putative (Trypanosoma cruzi (strain CL Brener)) (UniProt Q4DSP6); experiment: Trypanosoma cruzi tyrosyl tRNA synthetase (TcYRS) _High Tyrosine SOP; format: functional; conditions: 30 µM; note: in the data most compounds retested in dose-response had high values
# T4 sequence (whole entry): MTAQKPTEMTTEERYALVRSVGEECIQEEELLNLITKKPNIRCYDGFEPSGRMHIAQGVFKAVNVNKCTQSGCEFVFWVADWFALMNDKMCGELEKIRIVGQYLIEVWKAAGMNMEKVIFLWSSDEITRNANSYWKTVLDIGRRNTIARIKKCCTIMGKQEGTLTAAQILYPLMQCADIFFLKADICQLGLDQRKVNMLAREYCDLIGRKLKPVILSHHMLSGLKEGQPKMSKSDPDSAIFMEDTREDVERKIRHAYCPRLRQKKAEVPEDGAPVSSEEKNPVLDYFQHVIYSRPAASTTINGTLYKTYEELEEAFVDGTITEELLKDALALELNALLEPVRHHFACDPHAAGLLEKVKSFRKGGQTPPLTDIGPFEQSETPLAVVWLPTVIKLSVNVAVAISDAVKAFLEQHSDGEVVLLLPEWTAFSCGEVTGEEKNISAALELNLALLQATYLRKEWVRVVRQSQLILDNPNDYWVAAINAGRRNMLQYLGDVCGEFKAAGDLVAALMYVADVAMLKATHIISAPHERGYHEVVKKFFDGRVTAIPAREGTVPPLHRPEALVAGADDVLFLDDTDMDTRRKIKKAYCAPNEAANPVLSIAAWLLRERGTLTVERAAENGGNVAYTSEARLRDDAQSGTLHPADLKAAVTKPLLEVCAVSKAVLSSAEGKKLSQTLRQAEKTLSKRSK
# [10] = biological target: T4, Tyrosyl-tRNA synthetase, putative (Trypanosoma cruzi (strain CL Brener)); experiment: Trypanosoma cruzi tyrosyl tRNA synthetase (TcYRS) SOP; format: functional; conditions: 30 µM
# [11] = biological target: Chromo domain-containing protein 1 (Saccharomyces cerevisiae (strain ATCC 204508 / S288c) (Baker's yeast)) (UniProt P32657); experiment: ScCHD-1 Enzyme Inhibition Assay; format: functional; conditions: 30 µM; note: in the data most compounds retested in dose-response had high values
# Sequence of Chromo domain-containing protein 1 (Saccharomyces cerevisiae (strain ATCC 204508 / S288c) (Baker's yeast)) (P32657 whole entry, the tested form may be a part): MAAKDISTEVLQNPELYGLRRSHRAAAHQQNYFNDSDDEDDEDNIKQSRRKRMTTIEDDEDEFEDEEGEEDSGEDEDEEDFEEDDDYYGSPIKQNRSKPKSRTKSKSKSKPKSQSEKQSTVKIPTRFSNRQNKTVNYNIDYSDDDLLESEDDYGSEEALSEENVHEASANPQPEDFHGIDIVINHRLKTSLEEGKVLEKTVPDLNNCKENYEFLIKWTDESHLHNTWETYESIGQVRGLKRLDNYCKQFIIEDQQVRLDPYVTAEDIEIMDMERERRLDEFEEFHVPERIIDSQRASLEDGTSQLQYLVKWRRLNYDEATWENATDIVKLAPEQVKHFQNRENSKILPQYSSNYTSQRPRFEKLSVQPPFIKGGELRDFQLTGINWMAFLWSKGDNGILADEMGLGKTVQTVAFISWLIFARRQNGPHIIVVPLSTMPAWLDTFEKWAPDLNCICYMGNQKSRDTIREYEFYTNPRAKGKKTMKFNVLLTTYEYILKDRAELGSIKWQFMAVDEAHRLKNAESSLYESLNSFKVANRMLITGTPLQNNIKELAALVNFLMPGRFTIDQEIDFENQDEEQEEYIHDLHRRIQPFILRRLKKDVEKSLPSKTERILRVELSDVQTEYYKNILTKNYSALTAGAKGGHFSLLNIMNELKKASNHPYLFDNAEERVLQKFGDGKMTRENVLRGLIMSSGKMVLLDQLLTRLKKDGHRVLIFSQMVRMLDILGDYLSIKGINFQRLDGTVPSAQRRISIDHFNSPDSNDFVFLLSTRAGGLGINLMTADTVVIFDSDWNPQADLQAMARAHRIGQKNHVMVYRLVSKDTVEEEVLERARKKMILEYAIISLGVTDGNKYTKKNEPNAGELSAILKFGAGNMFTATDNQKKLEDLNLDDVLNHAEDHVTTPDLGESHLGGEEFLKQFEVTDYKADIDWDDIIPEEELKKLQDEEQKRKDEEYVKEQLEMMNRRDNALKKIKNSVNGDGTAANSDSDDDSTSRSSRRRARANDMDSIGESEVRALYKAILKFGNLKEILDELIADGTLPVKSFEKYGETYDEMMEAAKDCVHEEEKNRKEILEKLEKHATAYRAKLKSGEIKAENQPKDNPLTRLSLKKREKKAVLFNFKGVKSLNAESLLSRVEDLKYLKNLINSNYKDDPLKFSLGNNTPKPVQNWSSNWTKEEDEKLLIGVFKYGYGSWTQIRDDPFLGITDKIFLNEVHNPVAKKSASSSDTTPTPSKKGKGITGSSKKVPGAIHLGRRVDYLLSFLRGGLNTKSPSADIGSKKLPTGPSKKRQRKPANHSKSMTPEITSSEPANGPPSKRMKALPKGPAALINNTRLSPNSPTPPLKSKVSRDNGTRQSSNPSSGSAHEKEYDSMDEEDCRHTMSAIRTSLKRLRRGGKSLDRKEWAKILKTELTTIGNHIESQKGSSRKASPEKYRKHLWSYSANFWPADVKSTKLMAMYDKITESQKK
# Sequence of Protein translocase subunit SecA (Escherichia coli (strain K12)) (P10408 whole entry): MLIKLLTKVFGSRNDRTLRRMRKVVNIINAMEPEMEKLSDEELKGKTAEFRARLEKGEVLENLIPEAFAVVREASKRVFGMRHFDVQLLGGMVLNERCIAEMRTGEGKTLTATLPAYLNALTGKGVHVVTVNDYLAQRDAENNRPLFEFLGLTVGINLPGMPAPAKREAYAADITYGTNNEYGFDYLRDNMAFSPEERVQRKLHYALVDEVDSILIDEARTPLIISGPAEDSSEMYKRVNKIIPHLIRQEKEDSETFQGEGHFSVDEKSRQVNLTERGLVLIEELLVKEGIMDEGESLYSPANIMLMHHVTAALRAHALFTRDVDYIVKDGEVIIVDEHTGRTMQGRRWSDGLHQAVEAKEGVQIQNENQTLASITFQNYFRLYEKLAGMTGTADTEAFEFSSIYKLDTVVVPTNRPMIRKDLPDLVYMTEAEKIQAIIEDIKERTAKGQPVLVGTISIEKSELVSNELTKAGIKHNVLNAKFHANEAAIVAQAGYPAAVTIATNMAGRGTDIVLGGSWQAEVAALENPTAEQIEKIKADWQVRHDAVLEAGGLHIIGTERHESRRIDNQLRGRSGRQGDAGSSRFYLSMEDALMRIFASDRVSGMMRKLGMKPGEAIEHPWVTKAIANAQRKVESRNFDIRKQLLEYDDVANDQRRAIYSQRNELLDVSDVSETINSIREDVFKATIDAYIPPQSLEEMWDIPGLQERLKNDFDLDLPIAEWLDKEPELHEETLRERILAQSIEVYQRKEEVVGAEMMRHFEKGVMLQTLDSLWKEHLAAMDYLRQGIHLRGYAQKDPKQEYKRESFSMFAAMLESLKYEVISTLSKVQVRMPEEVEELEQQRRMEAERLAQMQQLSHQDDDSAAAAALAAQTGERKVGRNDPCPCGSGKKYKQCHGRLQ
SMILES,Percent Effect [1],Percent Effect [2],Percent Effect [3],Percent Effect [4],Percent Effect [5],Percent Effect [6],Percent Effect [7],Percent Effect [8],Percent Effect [9],Percent Effect [10],Percent Effect [11]
Cc1cc(F)cc(S(=O)(=O)NCCCN2CCC(O)CC2)c1,1.42%,15.6%,0.172%,0.431%,-0.688%,5.52%,14.6%,10.8%,7.53%,23.5%,1.36%
CC(Cn1cccn1)NC(=O)Nc1ccc(F)cc1 (stereo not given),0.465%,6.94%,-0.867%,-4.43%,-5.15%,1.77%,22.1%,9.63%,1.05%,0%,-1.51%
CCc1nc(C2CCCN(C(=O)c3cnn(CC)c3)C2)no1 (stereo not given),-7.03%,0%,3.03%,-1.97%,-5.16%,1.18%,5.66%,-8.3%,1.06%,5.2%,-2.87%
CN(C(=O)Cn1nc(-c2ccc(F)cc2)ccc1=O)C1CCS(=O)(=O)C1 (stereo not given),-7.39%,10.5%,7.4%,10.6%,1.85%,-16.6%,6.81%,-4.86%,3.19%,7.79%,-3.65%
COc1c(CNCC(c2cccc(F)c2)N(C)C)c(C(C)C)nn1C (stereo not given),-2.21%,5.2%,-2.29%,-6.06%,4.6%,-3.16%,4.61%,5.62%,0%,9.41%,-5.27%
CC(C)NC(=O)COc1nc(C(C)C)no1,-4.66%,-2.7%,-12.4%,41.5%,9.07%,16.2%,4.48%,6.57%,-0.529%,9.76%,-4.43%
O=C(C1CCOCC1)N1CCc2ncnc(-c3ccc(F)cc3)c2CC1,-1.29%,2.67%,4.73%,2.72%,-1.35%,-2.33%,8.89%,-4.53%,0%,-2.5%,-3.02%
Cc1noc([C@@]23CCO[C@@H]2CCN(CC2CCOCC2)C3)n1,2.95%,8%,7.01%,4.21%,-6.76%,-51.4%,9.91%,2.92%,8.33%,20%,-7.02%
CCCNC(=O)CNc1ccc(C(=O)N2CCCCC2C)cc1C (stereo not given),-7.8%,18.2%,1.99%,-9.58%,-8.99%,0.712%,8.62%,35.5%,5.83%,12.2%,-8%
O=C(C1SCCc2sccc21)N1CCN(CCO)CC1 (stereo not given),-6.92%,16.2%,-1.14%,33.4%,2.34%,22.5%,17.7%,11.7%,-3.96%,15.8%,-3.8%

# — ChEMBL document CHEMBL3988442, “University of Dundee, Small-Polar-MMV Screening Library” (2021)
